Source: PubChem BioAssay (EPA / NIEHS)
Inconclusive results are not listed. Calls of active or inactive are those of the source. The calls were made as follows, unless noted: active = hit-call score of the fitted dose curve at least 0.9, where 1 is the maximum; inconclusive = response in the unintended direction; inactive = score below 0.9.

Assays:
[1] = ATG_M_19_CIS: Attagene CIS-FACTORIAL HepG2 Assay for M19 Transcription Factor (Internal Marker) (AID 2282939; active = hit-call score of the fitted dose curve at least 0.9, where 1 is the maximum; inactive = score below 0.9); details: HepG2 Attagene CIS-FACTORIAL M19 internal marker reporter; actives raise or lower the signal
Summary of the method: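 Signals come from fluorescence of labelled reporter-specific PCR fragments resolved by capillary electrophoresis, following 24 h treatment of HepG2 cells transfected with cis-promoter reporter units; activity was fitted in both directions relative to DMSO.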

[2] = ATG_FoxO_CIS: Attagene CIS-FACTORIAL HepG2 Assay for human Forkhead box O (FoxO) (AID 2282943; active = hit-call score of the fitted dose curve at least 0.9, where 1 is the maximum; inactive = score below 0.9); details: HepG2 Attagene cis-reporter, FoxO element, mRNA; actives raise or lower the signal
Summary of the method: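 HepG2 cells transiently transfected with cis-element-driven reporter units report endogenous FoxO activity. After 24 h chemical exposure, reporter mRNA quantified by RT-PCR, fluorescent labeling, HpaI digestion and capillary electrophoresis; bidirectional fit versus DMSO.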

[3] = ATG_GRE_CIS: Attagene CIS-FACTORIAL HepG2 Assay for human Glucocorticoid Response Elements (GRE) (AID 2282947; active = hit-call score of the fitted dose curve at least 0.9, where 1 is the maximum; inactive = score below 0.9); details: HepG2 GRE cis-reporter, Attagene multiplex mRNA; actives raise or lower the signal
Summary of the method: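 Read-out: fluorescent reporter-transcript fragments separated by capillary electrophoresis after RT-PCR. Transiently transfected HepG2 cells carrying cis-element-driven reporter units were dosed for 24 h; gain or loss of signal fitted against DMSO control.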

[4] = biological target: Heat shock factor protein 1 (Homo sapiens) (UniProt Q00613); experiment: ATG_HSE_CIS: Attagene CIS-FACTORIAL HepG2 Assay for human Heat Shock Transcription Factor 1 (HSE) (AID 2282953; active = hit-call score of the fitted dose curve at least 0.9, where 1 is the maximum; inactive = score below 0.9); details: HepG2 HSE cis-reporter, Attagene RNA transcription; actives raise or lower the signal
Summary of the method: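 Endogenous transcription factor activity captured via cis-promoter reporter units transfected into HepG2; treatment lasted 24 h. Fluorescence intensity of reporter fragments analysed with bidirectional curve fitting, DMSO baseline.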

[5] = biological target: Hepatocyte nuclear factor 4-alpha (Homo sapiens) (UniProt P41235); experiment: ATG_HNF4a_TRANS: Attagene TRANS-FACTORIAL HepG2 Assay for human Hepatocyte Nuclear Factor 4 alpha (HNF4a) (AID 2282982); details: HepG2 HNF4a transactivation reporter, mRNA readout
Summary of the method: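 Transient MRTU transfection of HepG2, 24 h dosing. Readout: reporter mRNA via RT-PCR + capillary electrophoresis, fluorescence; activity fit upward relative to DMSO control.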

[6] = ATG_M_06_TRANS: Attagene TRANS-FACTORIAL HepG2 Assay for M06 Transcription Factor (Internal Marker) (AID 2282983); details: HepG2 Attagene TRANS M06 internal marker reporter;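 also: reporter transcript level by RT-PCR then capillary electrophoresis fluorescence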
Summary of the method: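 Human liver HepG2 cells bearing transiently transfected chimeric NR-GAL4 reporter units were treated with chemicals for 24 h. Total RNA was reverse-transcribed, reporter sequences amplified and labelled, then quantified by capillary electrophoresis. Activity was fitted upward relative to DMSO.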

[7] = ATG_NRF2_ARE_CIS: Attagene CIS-FACTORIAL HepG2 Assay for human Nuclear Factor Erythroid 2 Related Factor 2 (NFR2) response to Antioxidant Response Elements (ARE) (AID 2282992; active = hit-call score of the fitted dose curve at least 0.9, where 1 is the maximum; inactive = score below 0.9;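 as to AC50: reporter mRNA level measured by RT-PCR and capillary electrophoresis fluorescence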); details: HepG2 Attagene ARE/NRF2 reporter, transcription factor activity; actives raise or lower the signal
Summary of the method: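 Endogenous transcription factor activity in human liver HepG2 cells is tracked via a cis-element-driven reporter within a multiplexed set. mRNA induction is read by RT-PCR and capillary electrophoresis after 24 h, with DMSO as baseline.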

[8] = biological target: human Peroxisome Proliferator-activated Receptor alpha (PPARa), PPARA (gene 5465) (UniProt Q07869); experiment: ATG_PPARa_TRANS: Attagene TRANS-FACTORIAL HepG2 Assay for human Peroxisome Proliferator-activated Receptor alpha (PPARa) (AID 2283001)
Summary of the method: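 Transient HepG2 transfection, GAL4-UAS reporters, NR-Gal4 chimeras; 24 h compound exposure. Readout: reporter transcripts by RT-PCR, 6-FAM primer extension, HpaI digest, capillary electrophoresis. Positive direction vs DMSO baseline.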

[9] = biological target: Retinoic acid receptor RXR-alpha (Homo sapiens) (UniProt P19793); experiment: ATG_RXRa_TRANS: Attagene TRANS-FACTORIAL HepG2 Assay for human Retinoid X Receptor alpha (RXRa) (AID 2283012)
Summary of the method: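 Read-out: fluorescent reporter-transcript fragments quantified by capillary electrophoresis after RT-PCR. Transiently transfected HepG2 cells carrying GAL4-UAS reporters and NR-GAL4 chimeras were exposed to chemical for 24 h; activity scored as increase over DMSO.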

[10] = biological target: Cellular tumor antigen p53 (Homo sapiens) (UniProt P04637); experiment: TOX21_p53_BLA_p5_ratio: Tox21 HCT-116 p53 Agonism Beta-lactamase Assay, Ratio, Phase 5 (AID 2283599)
Summary of the method: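 HCT-116 p53-bla cells (4000/well) plated 5 h, dosed with compound (217-fold DMSO dilution) for 16 h at 37 C; CCF4-AM substrate 2 h at room temperature. Activity is the 460/530 nm emission ratio (405 nm excitation), fitted in gain-of-signal direction versus DMSO.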

[11] = biological target: Cellular tumor antigen p53 (Homo sapiens) (UniProt P04637); experiment: TOX21_p53_BLA_p4_ratio: Tox21 HCT-116 p53 Agonism Beta-lactamase Assay, Ratio, Phase 4 (AID 2283601)
Summary of the method: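 HCT-116 p53 beta-lactamase reporter cells (4000/well) preincubated 5 h, then compound (217-fold dilution of DMSO stock) for 16 h at 37C. CCF4-AM substrate added 2 h at room temperature; 460/530 nm emission ratio fitted upward versus DMSO.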

[12] = biological target: Hypoxia-inducible factor 1-alpha (Homo sapiens) (UniProt Q16665); experiment: ATG_HIF1a_CIS: Attagene CIS-FACTORIAL HepG2 Assay for human Hypoxia Inducible Factor 1 (HIF1A) (AID 2282951; active = hit-call score of the fitted dose curve at least 0.9, where 1 is the maximum; inactive = score below 0.9); details: HepG2 Attagene cis-factorial HIF1a reporter transcription; actives raise or lower the signal
Summary of the method: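 HepG2 cells transiently transfected with multiple cis-regulated reporter transcription units measure endogenous transcription factor activity. After 24 h exposure, reporter mRNA is quantified by RT-PCR with 6-FAM labelling, HpaI digestion and capillary electrophoresis. Bidirectional fitting against DMSO.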

[13] = ATG_PBREM_CIS: Attagene CIS-FACTORIAL HepG2 Assay for human Phenobarbital-responsive Enhancer Module (PBREM) (AID 2282955; active = hit-call score of the fitted dose curve at least 0.9, where 1 is the maximum; inactive = score below 0.9); details: HepG2 PBREM cis-reporter, Attagene multiplexed transcription; actives raise or lower the signal
Summary of the method: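 HepG2 cells transiently transfected with multiple cis-regulated reporter units measure endogenous transcription factor activity; 24 h compound exposure. Reporter mRNA quantified by RT-PCR, fluorescent labelling, HpaI digestion and capillary electrophoresis; bidirectional fit versus DMSO.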

[14] = ATG_RORE_CIS: Attagene CIS-FACTORIAL HepG2 Assay for human RAR-related Orphan Receptor Element (RORE) (AID 2282959; active = hit-call score of the fitted dose curve at least 0.9, where 1 is the maximum; inactive = score below 0.9); details: HepG2 Attagene cis-factorial RORE reporter, mRNA; actives raise or lower the signal
Summary of the method: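 HepG2 cells carrying transiently transfected cis-regulated reporter units; RORE-driven reporter mRNA quantified 24 h post-dosing by RT-PCR, 6-FAM primer extension, HpaI digestion and capillary electrophoresis. Bidirectional fit versus DMSO.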

[15] = biological target: Peroxisome proliferator-activated receptor gamma (Homo sapiens) (UniProt P37231); experiment: ATG_PPARg_TRANS: Attagene TRANS-FACTORIAL HepG2 Assay for human Peroxisome Proliferator-activated Receptor-gamma (PPARg) (AID 2283007)
Summary of the method: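 HepG2 cells are transiently transfected with GAL4-UAS reporter units driven by chimeric NR-Gal4 fusions and dosed for 24 h. Reporter mRNA is quantified by RT-PCR, 6-FAM labelling, HpaI digestion and capillary electrophoresis. Induction is scored against DMSO.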

[16] = biological target: Nuclear receptor subfamily 1 group I member 2 (Homo sapiens) (UniProt O75469); experiment: ATG_PXR_TRANS: Attagene TRANS-FACTORIAL HepG2 Assay for human Pregnane X Receptor (PXR) (AID 2283008)
Summary of the method: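 HepG2 transfected (FuGene 6) with GAL4-UAS reporter units + PXR-Gal4 chimera; dosed 24 h. Total RNA → oligo(dT) RT → PCR → 6-FAM primer extension → HpaI cut → CE. Gain-of-signal vs DMSO.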

[17] = biological target: human Thyroid Receptor alpha (THRa1), THRA (gene 7067) (UniProt P10827); experiment: ATG_THRa1_TRANS: Attagene TRANS-FACTORIAL HepG2 Assay for human Thyroid Receptor alpha (THRa1) (AID 2283014)
Summary of the method: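 First, HepG2 cells receive multiple GAL4-UAS reporter units and the chimeric receptor. They are then dosed for 24 h, after which RNA is reverse-transcribed, amplified, labelled, HpaI-cut and sized by capillary electrophoresis; gain relative to DMSO is scored.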

[18] = biological target: Cellular tumor antigen p53 (Homo sapiens) (UniProt P04637); experiment: TOX21_p53_BLA_p2_ratio: Tox21 HCT-116 p53 Agonism Beta-lactamase Assay, Ratio, Phase 2 (AID 2283592)
Summary of the method: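 Cleaved-to-uncleaved substrate ratio (460 vs 530 nm) measured in HCT116 cells with an inducible beta-lactamase reporter linked to p53 activity. Compounds incubated 16 h at 37C before 2 h room-temperature CCF4-AM loading.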

[19] = biological target: Cellular tumor antigen p53 (Homo sapiens) (UniProt P04637); experiment: TOX21_p53_BLA_p3_ratio: Tox21 HCT-116 p53 Agonism Beta-lactamase Assay, Ratio, Phase 3 (AID 2283596)
Summary of the method: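 Cells were seeded at 4000/well, rested 5 h at 37C, then dosed with DMSO compound solutions (217-fold dilution) for 16 h. CCF4-AM substrate was loaded for 2 h at room temperature, and the 460/530 nm emission ratio was fitted for gain of signal versus DMSO.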

[20] = TOX21_p53_BLA_p5_viability: Viability Assessment in the Tox21 HCT-116 p53 Agonism Beta-lactamase Assay, Phase 5 (AID 2283600)
Summary of the method: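 Viability is taken from cellular ATP content, measured by luciferase luminescence in the same wells after the beta-lactamase ratio read. Cells are seeded at 4000 per well and exposed to DMSO-dissolved compounds, diluted 217-fold, for 16 h.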

Measured: AC50

Chain of Heat shock factor protein 1 (Homo sapiens) (Q00613 whole entry, looked up, the tested form may be a part): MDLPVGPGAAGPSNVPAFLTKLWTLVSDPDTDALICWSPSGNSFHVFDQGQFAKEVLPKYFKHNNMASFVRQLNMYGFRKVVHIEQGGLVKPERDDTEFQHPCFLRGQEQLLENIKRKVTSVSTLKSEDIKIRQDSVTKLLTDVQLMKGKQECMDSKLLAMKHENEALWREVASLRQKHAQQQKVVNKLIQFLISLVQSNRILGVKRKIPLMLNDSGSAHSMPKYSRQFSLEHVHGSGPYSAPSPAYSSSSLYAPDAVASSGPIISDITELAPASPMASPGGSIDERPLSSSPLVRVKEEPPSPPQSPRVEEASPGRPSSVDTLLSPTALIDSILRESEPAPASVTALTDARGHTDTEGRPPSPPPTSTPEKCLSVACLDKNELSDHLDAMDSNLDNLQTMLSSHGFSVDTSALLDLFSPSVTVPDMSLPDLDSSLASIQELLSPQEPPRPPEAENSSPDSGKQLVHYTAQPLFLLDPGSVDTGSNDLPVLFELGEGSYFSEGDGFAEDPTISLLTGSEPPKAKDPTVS
Chain of Retinoic acid receptor RXR-alpha (Homo sapiens) (P19793 whole entry, looked up, the tested form may be a part): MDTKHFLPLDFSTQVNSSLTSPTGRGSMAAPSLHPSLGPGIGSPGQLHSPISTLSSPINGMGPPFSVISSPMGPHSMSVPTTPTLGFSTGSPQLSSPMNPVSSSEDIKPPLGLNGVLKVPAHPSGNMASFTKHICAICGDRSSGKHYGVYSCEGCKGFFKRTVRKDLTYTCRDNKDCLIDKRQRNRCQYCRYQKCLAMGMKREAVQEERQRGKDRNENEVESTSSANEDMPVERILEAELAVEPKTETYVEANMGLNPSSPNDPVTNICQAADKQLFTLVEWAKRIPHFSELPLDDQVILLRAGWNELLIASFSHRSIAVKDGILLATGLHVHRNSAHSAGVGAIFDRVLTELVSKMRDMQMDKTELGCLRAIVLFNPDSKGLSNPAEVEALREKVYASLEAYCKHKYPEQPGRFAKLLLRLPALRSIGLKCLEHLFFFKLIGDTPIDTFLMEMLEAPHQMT
Chain of Hepatocyte nuclear factor 4-alpha (Homo sapiens) (P41235 whole entry, looked up): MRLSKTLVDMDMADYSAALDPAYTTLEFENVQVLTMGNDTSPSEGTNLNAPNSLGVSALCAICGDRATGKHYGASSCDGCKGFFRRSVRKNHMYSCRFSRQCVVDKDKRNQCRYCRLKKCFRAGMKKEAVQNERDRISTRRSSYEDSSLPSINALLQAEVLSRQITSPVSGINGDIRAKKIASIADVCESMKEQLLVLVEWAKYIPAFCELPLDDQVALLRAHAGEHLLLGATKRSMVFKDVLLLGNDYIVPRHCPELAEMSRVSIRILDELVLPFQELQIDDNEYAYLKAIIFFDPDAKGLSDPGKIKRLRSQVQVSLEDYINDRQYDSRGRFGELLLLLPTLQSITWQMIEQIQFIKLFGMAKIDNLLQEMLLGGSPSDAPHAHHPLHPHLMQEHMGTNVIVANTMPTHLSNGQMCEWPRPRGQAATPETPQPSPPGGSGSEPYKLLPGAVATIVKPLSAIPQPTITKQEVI
Chain of human Peroxisome Proliferator-activated Receptor alpha (PPARa), PPARA (gene 5465) (Q07869 whole entry, looked up, the tested form may be a part): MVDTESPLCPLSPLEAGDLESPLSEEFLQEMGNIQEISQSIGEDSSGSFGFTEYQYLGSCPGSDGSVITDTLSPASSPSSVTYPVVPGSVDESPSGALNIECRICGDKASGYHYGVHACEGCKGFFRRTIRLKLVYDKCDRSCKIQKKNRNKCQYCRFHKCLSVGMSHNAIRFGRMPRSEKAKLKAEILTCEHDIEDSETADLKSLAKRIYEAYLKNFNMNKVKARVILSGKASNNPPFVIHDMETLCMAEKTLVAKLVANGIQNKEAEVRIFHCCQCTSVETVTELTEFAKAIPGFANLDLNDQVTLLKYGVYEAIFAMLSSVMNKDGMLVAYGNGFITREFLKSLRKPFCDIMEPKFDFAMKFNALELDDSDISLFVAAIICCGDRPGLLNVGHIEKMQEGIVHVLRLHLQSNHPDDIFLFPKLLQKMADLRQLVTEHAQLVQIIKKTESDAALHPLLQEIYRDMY
Chain of Peroxisome proliferator-activated receptor gamma (Homo sapiens) (P37231 whole entry, looked up, the tested form may be a part): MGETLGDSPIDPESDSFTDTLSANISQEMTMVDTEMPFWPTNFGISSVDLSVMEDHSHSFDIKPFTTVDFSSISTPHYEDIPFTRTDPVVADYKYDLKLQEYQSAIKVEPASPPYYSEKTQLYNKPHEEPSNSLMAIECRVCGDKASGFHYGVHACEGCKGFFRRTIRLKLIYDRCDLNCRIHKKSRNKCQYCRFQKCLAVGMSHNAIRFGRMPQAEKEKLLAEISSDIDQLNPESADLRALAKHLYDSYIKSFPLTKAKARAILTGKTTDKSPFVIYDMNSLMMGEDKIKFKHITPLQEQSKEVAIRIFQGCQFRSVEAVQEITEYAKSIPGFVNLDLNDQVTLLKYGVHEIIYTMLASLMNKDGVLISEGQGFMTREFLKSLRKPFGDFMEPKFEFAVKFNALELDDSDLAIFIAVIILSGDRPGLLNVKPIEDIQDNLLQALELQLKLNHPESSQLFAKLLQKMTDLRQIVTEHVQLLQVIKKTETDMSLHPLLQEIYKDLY
Chain of Nuclear receptor subfamily 1 group I member 2 (Homo sapiens) (O75469 whole entry, looked up, the tested form may be a part): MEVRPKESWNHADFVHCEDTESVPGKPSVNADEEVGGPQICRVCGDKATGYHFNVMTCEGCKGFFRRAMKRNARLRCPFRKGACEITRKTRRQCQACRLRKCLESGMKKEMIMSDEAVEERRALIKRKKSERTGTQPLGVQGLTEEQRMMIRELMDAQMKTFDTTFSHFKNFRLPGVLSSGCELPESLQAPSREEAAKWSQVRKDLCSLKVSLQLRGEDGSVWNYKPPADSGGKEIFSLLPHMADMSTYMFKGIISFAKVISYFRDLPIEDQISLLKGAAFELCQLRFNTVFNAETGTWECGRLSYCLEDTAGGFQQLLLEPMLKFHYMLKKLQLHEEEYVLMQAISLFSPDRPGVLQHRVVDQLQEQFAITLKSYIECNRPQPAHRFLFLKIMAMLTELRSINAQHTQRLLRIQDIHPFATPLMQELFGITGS
Chain of Cellular tumor antigen p53 (Homo sapiens) (P04637 whole entry, looked up): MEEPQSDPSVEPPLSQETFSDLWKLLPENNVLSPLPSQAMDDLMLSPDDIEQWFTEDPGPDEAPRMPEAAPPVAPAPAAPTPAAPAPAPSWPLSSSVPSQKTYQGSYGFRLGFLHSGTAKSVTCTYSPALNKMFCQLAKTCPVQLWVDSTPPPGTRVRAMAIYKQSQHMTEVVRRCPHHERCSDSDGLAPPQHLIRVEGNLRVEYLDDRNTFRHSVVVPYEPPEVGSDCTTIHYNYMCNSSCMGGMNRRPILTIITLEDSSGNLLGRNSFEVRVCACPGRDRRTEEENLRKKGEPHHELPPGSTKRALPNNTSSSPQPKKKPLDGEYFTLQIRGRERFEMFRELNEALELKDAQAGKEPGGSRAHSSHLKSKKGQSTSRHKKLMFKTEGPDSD
Chain of human Thyroid Receptor alpha (THRa1), THRA (gene 7067) (P10827 whole entry, looked up, the tested form may be a part): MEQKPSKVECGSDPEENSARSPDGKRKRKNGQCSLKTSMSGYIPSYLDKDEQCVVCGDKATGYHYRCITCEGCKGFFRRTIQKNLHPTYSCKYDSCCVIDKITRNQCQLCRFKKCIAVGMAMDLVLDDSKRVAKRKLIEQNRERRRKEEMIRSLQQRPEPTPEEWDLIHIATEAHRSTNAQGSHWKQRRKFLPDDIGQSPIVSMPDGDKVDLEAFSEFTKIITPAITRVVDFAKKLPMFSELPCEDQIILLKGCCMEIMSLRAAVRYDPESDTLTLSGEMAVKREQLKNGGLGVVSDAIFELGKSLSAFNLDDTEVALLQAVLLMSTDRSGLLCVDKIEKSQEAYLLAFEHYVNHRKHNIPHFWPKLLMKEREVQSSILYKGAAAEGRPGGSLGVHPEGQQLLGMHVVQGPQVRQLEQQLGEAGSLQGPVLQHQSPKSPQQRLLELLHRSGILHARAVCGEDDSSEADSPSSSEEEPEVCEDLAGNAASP
Chain of Hypoxia-inducible factor 1-alpha (Homo sapiens) (Q16665 whole entry, looked up): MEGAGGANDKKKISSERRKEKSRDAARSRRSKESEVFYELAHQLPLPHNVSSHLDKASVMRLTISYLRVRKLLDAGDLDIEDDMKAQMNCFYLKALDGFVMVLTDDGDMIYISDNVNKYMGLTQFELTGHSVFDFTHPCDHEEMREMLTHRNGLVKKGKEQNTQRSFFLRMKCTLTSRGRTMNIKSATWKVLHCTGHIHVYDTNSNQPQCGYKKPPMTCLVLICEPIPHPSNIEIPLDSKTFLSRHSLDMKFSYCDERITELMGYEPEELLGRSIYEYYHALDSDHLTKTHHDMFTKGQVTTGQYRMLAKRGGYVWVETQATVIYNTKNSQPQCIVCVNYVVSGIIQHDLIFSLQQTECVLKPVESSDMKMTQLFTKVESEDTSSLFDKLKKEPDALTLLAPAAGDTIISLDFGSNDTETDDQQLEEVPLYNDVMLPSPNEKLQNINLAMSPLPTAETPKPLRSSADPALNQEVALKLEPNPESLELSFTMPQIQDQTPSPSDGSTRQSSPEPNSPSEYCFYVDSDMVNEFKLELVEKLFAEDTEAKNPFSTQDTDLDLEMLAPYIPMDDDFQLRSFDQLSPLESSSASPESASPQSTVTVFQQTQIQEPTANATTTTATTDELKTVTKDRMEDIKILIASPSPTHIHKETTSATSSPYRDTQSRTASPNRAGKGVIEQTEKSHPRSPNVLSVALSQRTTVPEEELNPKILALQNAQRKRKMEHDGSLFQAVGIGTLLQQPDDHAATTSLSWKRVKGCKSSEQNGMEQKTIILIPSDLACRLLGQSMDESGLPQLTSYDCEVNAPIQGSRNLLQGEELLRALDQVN

CN(C)N
inactive: [1] | [2] | [3] | [4] | [5] | [6] | [7] | [8] | [9] | [10] | [11]

O=c1[nH]c(Cl)c(Cl)cc1Cl
active: [12] 59.5 µM | [7] 76.3 µM | [15] 14.2 µM
inactive: [1] | [2] | [4] | [13] | [14] | [8] | [16] | [9] | [17] | [18] | [19] | [10] | [20] | [11]

CN(C)C(=O)C(c1ccccc1)c1ccccc1
inactive: [2] | [12] | [4] | [13] | [14] | [5] | [7] | [8] | [15] | [9] | [18] | [19] | [10] | [20]
active: [16] 4.18 µM

N#Cc1cccc(C#N)c1
inactive: [1] | [2] | [3] | [12] | [4] | [13] | [14] | [5] | [6] | [8] | [15] | [16] | [9] | [18] | [19] | [10] | [20] | [11]

CCOP(O)OCC
inactive: [1] | [2] | [3] | [12] | [13] | [14] | [5] | [6] | [15] | [9] | [17]

CCc1cccc(C)c1N(C(=O)CCl)[C@@H](C)COC
inactive: [12] | [4] | [13] | [6] | [18] | [19] | [10] | [20] | [11]
active: [15] 27 µM | [16] 0.18 µM

CCOP(=O)(OCC)OCC
inactive: [1] | [2] | [3] | [13] | [5] | [7] | [8] | [15] | [16] | [9] | [17] | [18] | [19] | [10] | [20] | [11]

Cc1ccc(OP(=O)(Oc2ccc(C)cc2)Oc2ccc(C)cc2)cc1 (tested in a mixture with another compound)
active: [15] 1.85 µM | [16] 0.596 µM
inactive: [2] | [3] | [12] | [6] | [7] | [9] | [18] | [19] | [10] | [20] | [11]

C=CC(=O)OC
inactive: [1] | [13] | [14] | [5] | [6] | [7] | [8] | [17] | [18] | [20] | [11]
